Assay outcomes as filed in PubChem.
E coli growth-1 – blocks Escherichia coli growth | OD600, 23 h; active compounds read low | OD600 absorbance (no concentration beside the values) | 330,000 compounds, 0.21% hits | AID 1053175;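 active = OD600 absorbance below the run mean of sample wells minus 3.6 SD, in any replicate, cut at about 0.56 in these data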
Tat export inh – E. coli Tat transport inhibition; E. coli MC4100 TorA-mCherry Tat export, fluorescence; inhibition, % at 10 µM; 340,000 compounds, 0.036% hits;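 active = mean replicate inhibition at least 50% and at least half of replicates individually reaching 50%; inconclusive = only one of the two criteria met; inactive = neither criterion met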;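 also: exported cargo escapes ClpAP degradation while cytoplasmic cargo is degraded and loses fluorescence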
AddAB inh – less growth of phage-infected E. coli with AddAB; E. coli expressing H. pylori AddAB, absorbance growth; inhibition, % at 11.9 µM; 330,000 compounds, 0.29% hits; AID 435030; in the data active = inhibition above about 12%
E coli growth-2 – bacterial growth inhibition, counter-screen for AddAB inhibitors; AID 449728; 330,000 compounds, 0.27% hits; E. coli V3065 growth, OD600 absorbance, 18 h; inhibition, % at 11.9 µM;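 active = inhibition above the campaign's mean inhibition across all tested compounds plus 3 SD, cut at about 9.9% in these data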;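 also: uninfected addAB+ strain grown without phage in ampicillin broth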
phage Ecoli inh – E. coli growth loss with phage present | 360,000 compounds, 0.26% hits | growth absorbance | inhibition, % at 11.9 µM; in the data active = inhibition above about 11%
Of the large screens only hits and unclear results are named; the others gave an inactive call; ! = a repeat was not active. This is a sample that favours compounds with a hit; in the whole collection about 0.5% have one here.

O=C(CNS(=O)(=O)c1ccc(Br)s1)NCc1ccccc1	E coli growth-1 0.54
CC(CCc1ccccc1)NC(=O)C(Cc1ccccc1)NC(N)=O (configuration not stated)	E coli growth-1 0.534
NC(N)=NN=Cc1ccccc1Cl	none (no result: Tat export inh, AddAB inh, E coli growth-2, phage Ecoli inh)
CCN1C(=O)C2C(c3ccc(-c4ccc(F)cc4)c(OC)c3)N3CCC[C@@]3(C(=O)OC)C2C1=O (some centres not stated)	none (no result: Tat export inh, AddAB inh, E coli growth-2, phage Ecoli inh)
O=C(Nc1ccccc1)Nc1cc(Cl)cc(Cl)c1	none (no result: E coli growth-1)
CCCCCCCCCCCCCCCC[n+]1cccc(C(=O)N(CC)CC)c1	E coli growth-1 0.433, Tat export inh inconclusive
NC(N)=NN=Cc1ccc(OCc2ccccc2Cl)cc1	E coli growth-1 0.0445 (no result: Tat export inh, AddAB inh, E coli growth-2, phage Ecoli inh)
CCOc1ccc(NC(=O)COC(=O)CC2CCCCC2)cc1	phage Ecoli inh 12.1
C[C@@]12C(=O)NCC(=O)N1C1c3cc(Br)ccc3OCC1C2c1ccccc1 (some centres not stated)	none (no result: Tat export inh, AddAB inh, E coli growth-2, phage Ecoli inh)
COc1ccc(/C=N\NC(=S)SCN2C(=O)C3CCC(C)(C2=O)C3(C)C)cc1 (configuration not stated)	E coli growth-2 11 (no result: E coli growth-1)
O=[N+]([O-])c1ccc(Nc2ccccc2)c2nonc12	none (no result: E coli growth-1)
Cc1ccc(NC(=O)C2CCCN(c3ncccn3)C2)cc1F (configuration not stated)	E coli growth-2 9.8
COc1ccc(CNC(=O)c2ccc(C)o2)cc1	E coli growth-2 10
COc1ccc(C2C3C(=O)N(C(C)(C)C)C(=O)C3[C@]3(C)C(=O)N(c4cccc(F)c4)C(=O)N23)cc1 (some centres not stated)	none (no result: Tat export inh, AddAB inh, E coli growth-2, phage Ecoli inh)
COc1ccc2nc(NC(=O)c3ccc([N+](=O)[O-])o3)sc2c1	E coli growth-1 0.484
CCCCCCSc1ccc(C2C3C(=O)N(C)C(=O)C3[C@]3(C(=O)OC)CCCCN23)cc1OC (some centres not stated)	none (no result: Tat export inh, AddAB inh, E coli growth-2, phage Ecoli inh)
C[n+]1c2n(c3ccccc31)N=C(c1ccc(-c3ccccc3)cc1)CS2	E coli growth-1 0.305
O=[N+]([O-])c1cccc(-c2ccc(/C=N/NC(=S)Nc3ccccc3)o2)c1	E coli growth-2 10 (no result: E coli growth-1)
COc1cccc(CN2C(=O)C3Cc4c([nH]c5ccccc45)C(C)(C)N3C2=O)c1 (configuration not stated)	none (no result: Tat export inh, AddAB inh, E coli growth-2, phage Ecoli inh)
CCN1/C(=C/C=C/C=C/C=C/c2sc3ccccc3[n+]2CC)Sc2ccccc21	none
CCC(C)[C@H](NC(=O)N1CCCCCC1)C(=O)O (some centres not stated)	none
NC(N)=N/N=C/c1c(Cl)cccc1Cl	E coli growth-2 12.2! (no result: E coli growth-1)
CC(C)NC(=S)Nc1ccc(S(=O)(=O)Nc2ncccn2)cc1	none
Cc1ccccc1C(NC(=O)OC(C)(C)C)C(=O)OC(C)(C)C (configuration not stated)	none (no result: Tat export inh, AddAB inh, E coli growth-2, phage Ecoli inh)
Cc1nnc(SCC2=C(C(=O)O)N3C(=O)C(NC(=O)c4cccc(F)c4F)C3SC2)s1 (configuration not stated)	none
CNC(CC(C)C)C(=O)NC1C(=O)NC(CC(N)=O)C(=O)NC2C(=O)NC3C(=O)NC(C(=O)NC(C(=O)O)c4cc(O)cc(O)c4-c4cc3ccc4O)C(O)c3ccc(c(Cl)c3)Oc3cc2cc(c3OC2OC(CO)C(O)C(O)C2OC2C[C@](C)(N)C(O)C(C)O2)Oc2ccc(cc2Cl)C1O (some centres not stated)	E coli growth-1 0.401
CCOc1ccccc1N1CCN(Cc2cccc(OC)c2O)CC1	none
O=C(Nc1cccc(Cl)c1)c1cc(N=Nc2ccc([N+](=O)[O-])cc2Cl)ccc1O	E coli growth-1 0.496
CC(C)NC(=O)Nc1cccc2c1OC(CN(C)C(=O)NC1CCCCC1)C(C)CN(C(C)CO)C2=O (configuration not stated)	none (no result: Tat export inh, AddAB inh, E coli growth-2, phage Ecoli inh)
CCCCCCCCCCCCCCCC[N+](C)(C)CCN(Cc1ccc(OC)cc1)c1ncccn1	Tat export inh 54 (no result: E coli growth-1, phage Ecoli inh)
O=C(Nc1cccs1)Nc1ccc(Br)cc1F	E coli growth-1 0.49
O=C1CC(c2ccc(S(=O)(=O)NCc3ccncc3)cc2)CN1 (configuration not stated)	phage Ecoli inh 12.5
CS(=O)(=O)n1nc(-c2ccc(Cl)cc2)nc1N	none
